# What was measured:
# Settings in all cases: treatment time: 24 h
# A549-ACTB-RAB5A [1] = experiment: lowest phenotypically active concentration; higher = less potent
# Summary of the method: (§1)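 Each of fifteen gene-edited A549, HepG2 and WPMY1 reporter lines, marked with BFP for segmentation and GFP and RFP/FusionRed, was treated in four wells at 0.3, 1, 3 or 9 µM for 24 h prior to live imaging. Normalisation of per-well live-cell features used solvent control wells. Deviation needed ≥3 of 4 wells beyond the 95th percentile of control Euclidean distances, and reproducibility needed a median replicate Pearson correlation above the 95th percentile of non-replicates. Both were required for phenotypic activity.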
# A549-CANX-COX4 [2] = experiment: as above
# Summary of the method: as §1
# A549-GM130-SQSTM1 [3] = experiment: as above
# Summary of the method: as §1
# A549-TUBA1B-RELA [4] = experiment: as above
# Summary of the method: as §1
# HepG2-ACTB-RAB5A [5] = experiment: as above
# Summary of the method: as §1
# A549-ACTB-RAB5A [6] = experiment: phenotypically active (imaging signature differs from DMSO and reproducible) at any of 0.3-9 uM (binary (1 = active, 0 = inactive)); higher = active
# Summary of the method: as §1
# A549-CANX-COX4 [7] = experiment: as above
# Summary of the method: as §1
# A549-GM130-SQSTM1 [8] = experiment: as above
# Summary of the method: as §1
# A549-TP53BP1-CLTA = experiment: as above
# Summary of the method: as §1
# A549-TUBA1B-RELA [9] = experiment: as above
# Summary of the method: as §1
# HepG2-ACTB-RAB5A [10] = experiment: as above
# Summary of the method: as §1
# HepG2-CANX-COX4 = experiment: as above
# Summary of the method: as §1
# HepG2-GM130-SQSTM1 = experiment: as above
# Summary of the method: as §1
# HepG2-TP53BP1-CLTA = experiment: as above
# Summary of the method: as §1
# HepG2-TUBA1B-RELA = experiment: as above
# Summary of the method: as §1
# WPMY1-ACTB-RAB5A = experiment: as above
# Summary of the method: as §1
# WPMY1-CANX-COX4 = experiment: as above
# Summary of the method: as §1
# WPMY1-GM130-SQSTM1 = experiment: as above
# Summary of the method: as §1
# WPMY1-TP53BP1-CLTA = experiment: as above
# Summary of the method: as §1
# WPMY1-TUBA1B-RELA = experiment: as above
# Summary of the method: as §1
SMILES,lowest phenotypically active concentration (A549-ACTB-RAB5A [1]) [µM],lowest phenotypically active concentration (A549-CANX-COX4 [2]) [µM],lowest phenotypically active concentration (A549-GM130-SQSTM1 [3]) [µM],lowest phenotypically active concentration (A549-TUBA1B-RELA [4]) [µM],lowest phenotypically active concentration (HepG2-ACTB-RAB5A [5]) [µM],phenotypically active (A549-ACTB-RAB5A [6]),phenotypically active (A549-CANX-COX4 [7]),phenotypically active (A549-GM130-SQSTM1 [8]),phenotypically active (A549-TP53BP1-CLTA),phenotypically active (A549-TUBA1B-RELA [9]),phenotypically active (HepG2-ACTB-RAB5A [10]),phenotypically active (HepG2-CANX-COX4),phenotypically active (HepG2-GM130-SQSTM1),phenotypically active (HepG2-TP53BP1-CLTA),phenotypically active (HepG2-TUBA1B-RELA),phenotypically active (WPMY1-ACTB-RAB5A),phenotypically active (WPMY1-CANX-COX4),phenotypically active (WPMY1-GM130-SQSTM1),phenotypically active (WPMY1-TP53BP1-CLTA),phenotypically active (WPMY1-TUBA1B-RELA)
Cc1cc(Nc2nc(N[C@@H](C)c3ncc(F)cn3)ncc2Cl)n[nH]1,3,3,3,1,1,1 (active),1 (active),1 (active),1 (active),1 (active),1 (active),1 (active),1 (active),1 (active),1 (active),1 (active),1 (active),1 (active),1 (active),1 (active)
O=C(Cc1ccc(-c2ccc(OCCN3CCOCC3)cc2)cn1)NCc1ccccc1,≤ 0.3,≤ 0.3,≤ 0.3,≤ 0.3,≤ 0.3,1 (active),1 (active),1 (active),1 (active),1 (active),1 (active),1 (active),1 (active),1 (active),1 (active),1 (active),1 (active),1 (active),1 (active),1 (active)
COc1ccc(N2C(=O)CSC2c2cccc(Br)c2)c(OC)c1 (stereo not given),3,9,9,9,9,1 (active),1 (active),1 (active),1 (active),1 (active),1 (active),1 (active),1 (active),1 (active),1 (active),1 (active),1 (active),1 (active),1 (active),1 (active)
CC(C)n1c(/C=C/[C@@H](O)C[C@@H](O)CC(=O)O)c(-c2ccc(F)cc2)c2ccccc21.CC(C)n1c(/C=C/[C@H](O)C[C@H](O)CC(=O)O)c(-c2ccc(F)cc2)c2ccccc21 [Fluvastatin sodium],≤ 0.3,9,3,9,1,1 (active),1 (active),1 (active),1 (active),1 (active),1 (active),1 (active),1 (active),1 (active),1 (active),1 (active),1 (active),1 (active),1 (active),1 (active)
CNC(=O)c1ccccc1Sc1ccc2c(/C=C/c3ccccn3)n[nH]c2c1 [Axitinib],1,9,1,1,3,1 (active),1 (active),1 (active),1 (active),1 (active),1 (active),1 (active),1 (active),1 (active),1 (active),1 (active),1 (active),1 (active),1 (active),1 (active)
COc1cc([C@@H]2c3cc4c(cc3[C@@H](O[C@@H]3O[C@@H]5CO[C@@H](c6cccs6)O[C@H]5[C@H](O)[C@H]3O)[C@H]3COC(=O)[C@H]23)OCO4)cc(OC)c1O [teniposide],≤ 0.3,≤ 0.3,≤ 0.3,≤ 0.3,≤ 0.3,1 (active),1 (active),1 (active),1 (active),1 (active),1 (active),1 (active),1 (active),1 (active),1 (active),1 (active),1 (active),1 (active),1 (active),1 (active)
COc1cccc(-c2cc(F)ccc2[C@H]2Cc3nc(N)nc(C)c3C(=O)N2)n1,≤ 0.3,≤ 0.3,≤ 0.3,≤ 0.3,≤ 0.3,1 (active),1 (active),1 (active),1 (active),1 (active),1 (active),1 (active),1 (active),1 (active),1 (active),1 (active),1 (active),1 (active),1 (active),1 (active)
CN(C)CCCNc1c2c(=O)n(C)c(=O)nc-2n(C)c2ccccc12,9,9,9,9,9,1 (active),1 (active),1 (active),1 (active),1 (active),1 (active),1 (active),1 (active),1 (active),1 (active),1 (active),1 (active),1 (active),1 (active),1 (active)
CCOC(=O)CCNc1cc(N2CCc3ccccc3CC2)nc(-c2ccccn2)n1,3,9,9,3,3,1 (active),1 (active),1 (active),1 (active),1 (active),1 (active),1 (active),1 (active),1 (active),1 (active),1 (active),1 (active),1 (active),1 (active),1 (active)
O=C1Nc2ccc(F)cc2C1=C1Nc2ccccc2C1=NO [5'-Fluoroindirubinoxime],1,1,1,1,≤ 0.3,1 (active),1 (active),1 (active),1 (active),1 (active),1 (active),1 (active),1 (active),1 (active),1 (active),1 (active),1 (active),1 (active),1 (active),1 (active)
COc1ccc(-c2ccc3ncc4c(c3c2)n(-c2ccc(N3CCNCC3)c(C(F)(F)F)c2)c(=O)n4C)cn1,≤ 0.3,≤ 0.3,≤ 0.3,≤ 0.3,≤ 0.3,1 (active),1 (active),1 (active),1 (active),1 (active),1 (active),1 (active),1 (active),1 (active),1 (active),1 (active),1 (active),1 (active),1 (active),1 (active)
Cc1c(NC(=O)OC[C@@H]2COCCN2)cn2ncnc(Nc3ccc4c(cnn4Cc4cccc(F)c4)c3)c12,1,1,1,1,3,1 (active),1 (active),1 (active),1 (active),1 (active),1 (active),1 (active),1 (active),1 (active),1 (active),1 (active),1 (active),1 (active),1 (active),1 (active)
Oc1ccc(-c2nc(-c3ccc(F)cc3)c(-c3ccncc3)[nH]2)cc1,3,3,9,3,3,1 (active),1 (active),1 (active),1 (active),1 (active),1 (active),1 (active),1 (active),1 (active),1 (active),1 (active),1 (active),1 (active),1 (active),1 (active)
Cc1ccc(-n2nc(C(C)(C)C)cc2NC(=O)Nc2ccc(OCCN3CCOCC3)c3ccccc23)cc1,3,9,3,3,1,1 (active),1 (active),1 (active),1 (active),1 (active),1 (active),1 (active),1 (active),1 (active),1 (active),1 (active),1 (active),1 (active),1 (active),1 (active)
OC[C@H]1O[C@@H](n2cnc3c(NCc4ccco4)ncnc32)[C@H](O)[C@@H]1O [Kinetin riboside],1,3,3,3,1,1 (active),1 (active),1 (active),1 (active),1 (active),1 (active),1 (active),1 (active),1 (active),1 (active),1 (active),1 (active),1 (active),1 (active),1 (active)
COc1ccccc1S(=O)(=O)Nc1ccc2c(c1)CN(C)C(=O)N2,1,3,3,3,1,1 (active),1 (active),1 (active),1 (active),1 (active),1 (active),1 (active),1 (active),1 (active),1 (active),1 (active),1 (active),1 (active),1 (active),1 (active)
CC[C@]1(O)C[C@@H]2CN(CCc3c([nH]c4ccccc34)[C@@](C(=O)OC)(c3cc4c(cc3OC)N(C=O)[C@H]3[C@@](O)(C(=O)OC)[C@H](OC(C)=O)[C@]5(CC)C=CCN6CC[C@]43[C@@H]65)C2)C1 [vincristine],≤ 0.3,≤ 0.3,≤ 0.3,≤ 0.3,≤ 0.3,1 (active),1 (active),1 (active),1 (active),1 (active),1 (active),1 (active),1 (active),1 (active),1 (active),1 (active),1 (active),1 (active),1 (active),1 (active)
CN(C)C1CCN(C(=O)c2ccc(NC(=O)Nc3ccc(-c4nc(N5CCOCC5)nc(N5CCOCC5)n4)cc3)cc2)CC1,≤ 0.3,≤ 0.3,≤ 0.3,≤ 0.3,≤ 0.3,1 (active),1 (active),1 (active),1 (active),1 (active),1 (active),1 (active),1 (active),1 (active),1 (active),1 (active),1 (active),1 (active),1 (active),1 (active)
CCc1cc(-c2n[nH]c(C)c2-c2ccc3c(c2)OCCO3)c(O)cc1O,3,3,3,3,3,1 (active),1 (active),1 (active),1 (active),1 (active),1 (active),1 (active),1 (active),1 (active),1 (active),1 (active),1 (active),1 (active),1 (active),1 (active)
C[C@@H]1CN(CC(=O)Nc2ccc3c(c2)Cc2cccc(-c4cc(=O)cc(N5CCOCC5)o4)c2S3)C[C@H](C)O1,3,9,3,9,1,1 (active),1 (active),1 (active),1 (active),1 (active),1 (active),1 (active),1 (active),1 (active),1 (active),1 (active),1 (active),1 (active),1 (active),1 (active)
COCc1c(C(C)C)nc(C(C)C)c(/C=C/[C@@H](O)C[C@@H](O)CC(=O)O)c1-c1ccc(F)cc1 [cerivastatin],≤ 0.3,1,1,1,≤ 0.3,1 (active),1 (active),1 (active),1 (active),1 (active),1 (active),1 (active),1 (active),1 (active),1 (active),1 (active),1 (active),1 (active),1 (active),1 (active)
O=C(CCCCSc1nc(-c2ccc(-c3ccccc3)cc2)cc(=O)[nH]1)NO,≤ 0.3,1,≤ 0.3,≤ 0.3,≤ 0.3,1 (active),1 (active),1 (active),1 (active),1 (active),1 (active),1 (active),1 (active),1 (active),1 (active),1 (active),1 (active),1 (active),1 (active),1 (active)

# Source: the supplement of paper PMC7411054
